Calls of active or inactive are those of the source. How the source made its calls: active means hit-call score of the fitted dose curve at least 0.9, where 1 is the maximum; inactive means score below 0.9.

This assay is described as follows: Tanguay_ZF_120hpf_CRAN: Oregon State University Tanguay Lab 120 Hour Post-fertilization zebrafish Assay for Craniofacial Malformation (AID 2284397). The method, then:
Tanguay_ZF_120hpf is a whole embryo, multiplexed endpoint assay using zebrafish larvae exposed for 120 hours post fertilization on a 96-well plate.Tanguay_ZF_120hpf_CRAN is one of one assay component(s) measured or calculated from the Tanguay_ZF_120hpf assay. It is designed to make measurements of zebrafish development as detected with brightfield microscopy of developing zebrafish embryos.Data from the assay component Tanguay_ZF_120hpf_CRAN was analyzed into 1 assay endpoints. This assay endpoint, Tanguay_ZF_120hpf_CRAN, was analyzed in the positive analysis fitting direction relative to DMSO as the negative control and baseline of activity. Using a type of morphology reporter, gain-of-signal activity can be used to understand changes in developmentals as they relate to the whole embryo. To generalize the intended target to other relatable targets, this assay endpoint is annotated to the zebrafish development intended target family, where the subfamily is craniofacial morphogenesis.
Zebrafish husbandry: Tropical 5D wild-type adult zebrafish were housed in at an approximate density of 1000 per 100 gallon tank at the Sinnhuber Aquatic Research Laboratory, Oregon State University, Corvallis, OR. Each tank was kept at standard laboratory conditions of 28C on a 14-h light/10-h dark photoperiod in fish water consisting of reverse osmosis water supplemented with a commercially available salt (Instant Ocean). Spawning funnels were placed into the tanks the night prior, and embryos were collected and staged. To increase bioavailability, the chorion was enzymatically removed using pronase (63.6mg/ml, >/= 3.5U/mg, Sigma-Aldrich: P5147) at 4 hours post fertilization (hpf) using a custom automated dechorionator.Chemical exposures: Six hpf dechorionated embryos were placed 1 embryo per well in a 96-well plate prefilled with 90 ul of EM using automated embryo placement systems (AEPS). Ten microliters of each row of dilution plate 2 was added to 2 exposure plates. The final DMSO concentration used was 0.64% (vol/vol). Thirty-two embryos were also exposed to 5uM trimethyltin chloride (positive control). Plates were sealed to prevent evaporation and foil covered to reduce light exposure and kept in a 28C incubator. Embryos were statically exposed until 120 hpf. At 24 hpf, embryos were assessed for photomotor response using a custom photomotor response analysis tool (PRAT) and for developmental toxicity endpoints (MO24: mortality at 24 hpf, DP: developmental progression, SM: spontaneous movement, and NC: notochord distortion). At 120 hpf, locomotor activity was measured using Viewpoint Zebralab and assessed for 13 endpoints. Zebrafish acquisition and analysis program (ZAAP), a custom program designed to inventory, acquire, and manage zebrafish data, was used to collect developmental endpoints as either present or absent (i.e., binary responses were recorded). If mortality occurred for an embryo (at either 24 or 120 hpf), the non-mortality endpoints were not measured.
For the molecule `O=C(O)C(F)(F)C(F)(F)C(F)(F)OC(F)(F)F`, the outcome was inactive.

Take `C=CC(=O)OCCC(F)(F)C(F)(F)C(F)(F)C(F)(F)F`: the molecule was classed as inactive.

`OCC(F)(F)C(F)(F)C(F)(F)C(F)(F)C(F)(F)C(F)(F)C(F)(F)C(F)(F)CO`: the call was inactive.

Consider `OCCCCC(F)(F)C(F)(F)C(F)(F)C(F)(F)F`, for which the outcome was inactive.

Consider `C=CC(=O)OCC(F)(F)C(F)(F)C(F)(F)COC(=O)C=C`, for which the AC50 was 18.6 µM (active).

For `CN(C(=O)C(F)(F)C(F)(F)C(F)(F)F)[Si](C)(C)C`, the outcome was inactive.

As for `CCOC(=O)CC(=O)C(F)(F)C(F)(F)F`, the molecule was classed as inactive.

Consider `NC(=O)C(F)(F)C(F)(F)C(F)(F)C(F)F`, for which the molecule was classed as inactive.

`O=C(O)CCC(F)(F)C(F)(F)C(F)(F)F`: the outcome was inactive.

For the molecule `OCC(O)CC(F)(F)C(F)(F)C(F)(F)C(F)(F)F` (configuration not stated), the molecule was classed as inactive.

On to `NC(=O)C(F)(F)C(F)(F)C(F)(F)F`, for which the call was inactive.

As for `CO[Si](C)(CCC(F)(F)C(F)(F)C(F)(F)C(F)(F)C(F)(F)C(F)(F)F)OC`, the molecule was called inactive.

In the case of `NS(=O)(=O)C(F)(F)C(F)(F)C(F)(F)C(F)(F)C(F)(F)C(F)(F)F`, the call was inactive.

In the case of `O=C(O)C(F)(F)C(F)(F)C(F)(F)C(=O)O`, the molecule was classed as inactive.

For `OCCCC(F)(F)C(F)(F)C(F)(F)C(F)(F)C(F)(F)C(F)(F)C(F)(F)C(F)(F)F`, the molecule was called inactive.

`CCN(CCO)S(=O)(=O)C(F)(F)C(F)(F)C(F)(F)C(F)(F)C(F)(F)C(F)(F)C(F)(F)C(F)(F)F`: the molecule was classed as inactive.

Take `O=C(O)CCC(F)(F)C(F)(F)C(F)(F)C(F)(F)C(F)(F)C(F)(F)C(F)(F)F`: the result was inactive.

In the case of `OC(O)C(F)(F)C(F)(F)F`, the molecule was called inactive.

`COC(F)(C(F)F)C(F)(F)F` (configuration not stated): the outcome was inactive.

Take `OCC(F)(F)C(F)(F)C(F)(F)C(F)(F)C(F)(F)C(F)(F)CO`: the molecule was classed as inactive.

As to `O=C(F)C1(F)C(F)(F)C(F)(F)C(F)(F)C(F)(F)C1(F)F`, the molecule was called inactive.

As for `C=CC(=O)OCC(F)(F)C(F)(F)C(F)(F)C(F)(F)C(F)(F)C(F)(F)C(F)(F)C(F)F`, the molecule was classed as inactive.

In the case of `O=S(=O)(O)CCC(F)(F)C(F)(F)C(F)(F)C(F)(F)C(F)(F)C(F)(F)C(F)(F)C(F)(F)F`, the AC50 is 89.2 µM (active).

Regarding `C[Si](Cl)(Cl)CCC(F)(F)C(F)(F)C(F)(F)C(F)(F)C(F)(F)C(F)(F)F`, the molecule was called inactive.

With `NC(=O)C(F)(F)C(F)(F)C(F)(F)C(F)(F)C(N)=O`, the outcome was inactive.

Consider `O=S(=O)(OCC(F)(F)F)C(F)(F)C(F)(F)C(F)(F)C(F)(F)F`, for which the outcome was inactive.

For the molecule `NC(O)(C(F)(F)F)C(F)(F)F`, the molecule was classed as inactive.

Consider `O=S(=O)(O)CCC(F)(F)C(F)(F)C(F)(F)C(F)(F)F`, for which the molecule was called inactive.

For the molecule `OCC(F)(F)C(F)(F)C(F)(F)CO`, the molecule was classed as inactive.

`NC(=O)C(F)(F)C(F)(F)C(F)(F)C(F)(F)C(F)(F)C(F)(F)C(F)(F)F`: the call was inactive.

Take `FC(F)(F)C(F)(F)C(F)(F)C(F)(F)C(F)(F)C(F)(F)C(F)(F)CCI`: the outcome was inactive.

For the molecule `FC(F)(F)C(F)(F)C(F)(F)CC1CO1` (configuration not stated), the result was inactive.

As to `FC(F)(F)C(F)(F)C(F)(F)C(F)(F)C(F)(F)C(F)(F)CC[Si](Cl)(Cl)Cl`, the molecule was called inactive.

Take `CNS(=O)(=O)C(F)(F)C(F)(F)C(F)(F)C(F)(F)C(F)(F)C(F)(F)C(F)(F)C(F)(F)F`: the call was inactive.

`O=C(O)C(F)(F)C(F)(F)C(F)(F)OC(F)(C(F)(F)F)C(F)(F)F`: the result was inactive.

As to `O=S(=O)(Cl)C(F)(F)C(F)(F)C(F)(F)C(F)(F)C(F)(F)C(F)(F)C(F)(F)C(F)(F)F`, the molecule was called inactive.

`OCC(O)CC(F)(F)C(F)(F)C(F)(F)C(F)(F)C(F)(F)C(F)(F)C(F)(F)C(F)(F)F` (configuration not stated): the AC50 is 6.76 µM (active).

For the origin of these results see PubChem BioAssay (EPA / NIEHS).
